According to PubChem BioAssay (Tox21):
Results filed as inconclusive are left out. Some structures have more than one record in an assay (separate samples or runs), and their calls can disagree. Activity calls are given as the source filed them. Unless noted, the call rests on the fitted dose curve; in most records, active means well fitted curve in the direction sought with a large enough effect in the repeat runs; inconclusive means weak or mixed curves; inactive means no such curve, though single readings can be large; an effect the other way counts as inactive or inconclusive.

Legend:
[1] = qHTS assay to identify small molecule HDAC inhibitors (AID 1259364); further: potency means the concentration at half of the fitted maximal effect;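 further: wild-type HCT-116 cells with endogenous class I/II HDAC activity; nearly all actives have a fitted effect of over 45% in size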
Procedure, shortened: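 Read-out: luminescence of HDAC-Glo I/II reagent, 30 min RT, reflecting class I/II deacetylase activity in whole HCT-116 cells pre-exposed 2 h to DMSO-dissolved compounds.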

[2] = qHTS assay to identify small molecule HDAC inhibitors - cell viability counter screen (AID 1259365); further: series mostly up to about 92 µM; nearly all actives have a fitted effect of over 50% in size
Procedure, shortened: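 To flag cytotoxic hits, 1,500 wild-type HCT-116 cells per well, plated the day before, receive test compounds for 2hr at 37 C before CellTiter-Glo reagent and a luminescence read.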

[3] = qHTS assay to identify small molecule agonists of the sonic hedgehog signaling (Shh) pathway - cell viability counter screen (AID 1259366); further: nearly all actives have a fitted effect of over 50% in size
Procedure, shortened: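 Fluorescence from CellTiter-Fluor reports live cells in this counter screen. NIH/3T3-derived Gli1-Luc reporter cells receive test compounds for 24hr at 37C; reagent goes in at 23hr.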

[4] = qHTS assay to identify small molecule antagonists of the sonic hedgehog signaling (Shh) pathway - cell viability counter screen (AID 1259367); further: nearly all actives have a fitted effect of over 55% in size
Procedure, shortened: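 NIH/3T3-derived Gli1-Luc reporter cells (2,000 per well) rested 4 hr at 37 C, then received DMSO compounds plus conditioned medium. After 23 hr of treatment, CellTiter-Fluor was added for 1 hr at 37C and fluorescence read.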

[5] = qHTS assay to identify small molecule agonists of the sonic hedgehog signaling (Shh) pathway (AID 1259368; calls by dose curve;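 further: NIH/3T3-derived 3T3Gli1-Luc cells carrying a stable Gli1-driven firefly luciferase reporter; series mostly up to about 92 µM; nearly all actives have a fitted effect of over 15% in size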)
Procedure, shortened: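 A Gli1 transcriptional response element controlled firefly luciferase in 3T3Gli1-Luc cells. Compounds and a positive control were added 4 hr after plating, and cells were incubated a further 24 hr at 37 C before luminescence detection.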

[6] = qHTS assay to identify small molecule antagonists of the sonic hedgehog signaling (Shh) pathway (AID 1259369; calls by dose curve; further: nearly all actives have a fitted effect of over 45% in size; further: potency means the concentration at half of the fitted maximal effect)
Procedure, shortened: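 For antagonist detection, the reporter line received test compounds together with conditioned medium, incubated 24hr at 37 C, 5% CO2, then luminescence was recorded following 30min room-temperature luciferase reagent incubation.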

[7] = qHTS assay to identify small molecule agonists of the androgen receptor (AR) signaling pathway in the presence of an antagonist - cell viability counter screen (AID 1259379);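 further: MDA-kb2 human breast cancer cells carrying an MMTV luciferase reporter; series mostly up to about 92 µM; nearly all actives have a fitted effect of over 25% in size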
Procedure, shortened: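 Seed MDA-kb2 at 3,000 cells/well; incubate 5 hr, 37C, 0% CO2. Add nilutamide to 3.0uM final, then pin compounds at 15 concentrations. Incubate 16 hr. Add CellTiter-Fluor at 15 hr, read fluorescence after 1 hr.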

[8] = qHTS assay to identify small molecule agonists of the estrogen receptor beta (ER-beta) signaling pathway - cell viability counter screen (AID 1259380); further: nearly all actives have a fitted effect of over 30% in size; further: potency means the concentration at half of the fitted maximal effect
Procedure, shortened: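 CellTiter-Glo read, 30 min RT, same wells as bla assay; cells ER-beta-UAS-bla HEK293T; 16 hr compound, 37C; medium 2% charcoal-stripped FBS.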

[9] = qHTS assay to identify small molecule antagonists of the estrogen receptor beta (ER-beta) signaling pathway - cell viability counter screen (AID 1259382); further: nearly all actives have a fitted effect of over 55% in size; further: potency means the concentration at half of the fitted maximal effect
Procedure, shortened: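 In this multiplexed counter screen, cells were seeded at 2,000 per well in medium with 2% charcoal-stripped FBS and incubated 6 hr before compound and 1nM final E2 were added. Sixteen hours later, ATP-based luminescence reported viability.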

[10] = biological target: Estrogen receptor (Homo sapiens) (UniProt P03372); test: qHTS assay to identify small molecule agonists of the estrogen receptor alpha (ER-alpha) signaling pathway in the presence of an antagonist (AID 1259383; calls by dose curve; further: top concentration of the series differs between compounds; nearly all actives have a fitted effect of over 15% in size)
Chain of Estrogen receptor (Homo sapiens) (P03372 whole entry, looked up): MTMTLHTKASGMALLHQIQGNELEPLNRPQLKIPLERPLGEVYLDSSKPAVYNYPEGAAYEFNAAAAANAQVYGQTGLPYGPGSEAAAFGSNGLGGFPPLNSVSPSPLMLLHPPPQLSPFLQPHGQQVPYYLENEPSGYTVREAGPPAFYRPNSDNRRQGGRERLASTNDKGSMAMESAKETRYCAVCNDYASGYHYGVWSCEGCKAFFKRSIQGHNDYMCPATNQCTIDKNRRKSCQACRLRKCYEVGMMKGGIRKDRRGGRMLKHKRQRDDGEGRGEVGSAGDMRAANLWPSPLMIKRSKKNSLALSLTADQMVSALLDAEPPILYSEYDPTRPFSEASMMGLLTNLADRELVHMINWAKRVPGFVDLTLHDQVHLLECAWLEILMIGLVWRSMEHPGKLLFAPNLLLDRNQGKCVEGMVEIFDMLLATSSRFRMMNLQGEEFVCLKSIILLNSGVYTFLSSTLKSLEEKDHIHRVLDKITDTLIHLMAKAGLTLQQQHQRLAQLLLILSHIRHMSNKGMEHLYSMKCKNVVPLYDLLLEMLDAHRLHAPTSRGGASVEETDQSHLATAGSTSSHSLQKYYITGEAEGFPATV
Procedure, shortened: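 Stably transfected VM7Luc4E2 reporter cells, kept 5 days in charcoal-stripped serum, received ICI-182,780 at 10.0nM final before compound addition. Following 22hr incubation at 37C and 5% CO2, luciferase signal was read by luminescence.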

[11] = biological target: Thyrotropin receptor (Homo sapiens) (UniProt P16473); test: qHTS assay to identify small molecule antagonists of the thyroid stimulating hormone receptor (TSHR) signaling pathway (AID 1259385; calls by dose curve; further: nearly all actives have a fitted effect of over 20% in size)
Chain of Thyrotropin receptor (Homo sapiens) (P16473 whole entry, looked up): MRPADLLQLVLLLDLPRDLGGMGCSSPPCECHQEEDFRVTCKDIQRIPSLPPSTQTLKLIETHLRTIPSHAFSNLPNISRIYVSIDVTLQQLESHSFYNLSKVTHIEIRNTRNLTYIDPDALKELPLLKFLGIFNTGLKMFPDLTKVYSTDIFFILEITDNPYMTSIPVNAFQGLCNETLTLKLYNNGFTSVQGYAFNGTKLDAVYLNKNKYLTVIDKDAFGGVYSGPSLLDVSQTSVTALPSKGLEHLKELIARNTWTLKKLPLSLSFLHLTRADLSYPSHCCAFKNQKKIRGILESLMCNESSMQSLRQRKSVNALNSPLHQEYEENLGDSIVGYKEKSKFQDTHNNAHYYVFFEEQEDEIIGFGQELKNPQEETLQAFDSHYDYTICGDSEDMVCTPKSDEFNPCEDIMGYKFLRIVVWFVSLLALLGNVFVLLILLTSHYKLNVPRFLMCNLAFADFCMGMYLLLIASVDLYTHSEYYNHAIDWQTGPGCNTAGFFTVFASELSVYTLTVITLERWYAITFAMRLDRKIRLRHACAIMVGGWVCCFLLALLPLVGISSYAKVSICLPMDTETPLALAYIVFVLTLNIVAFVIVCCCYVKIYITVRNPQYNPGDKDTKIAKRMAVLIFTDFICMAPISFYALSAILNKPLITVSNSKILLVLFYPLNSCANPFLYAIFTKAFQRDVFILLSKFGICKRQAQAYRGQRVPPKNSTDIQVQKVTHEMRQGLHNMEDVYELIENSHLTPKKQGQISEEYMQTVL
Procedure, shortened: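 TSHR-HEK293 cells were plated and held 18 h at 37C/5% CO2, then given compound plus Ro20-1724 and stimulated with TSH at 1.5 ng/mL final. After 30 min at room temperature, cAMP was detected with cAMP-d2/anti-cAMP-cryptate (1 h) by fluorescence.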

[12] = qHTS assay to identify small molecule agonists of the estrogen receptor alpha (ER-alpha) signaling pathway in the presence of an antagonist - cell viability counter screen (AID 1259386);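 further: series mostly up to about 92 µM; cells exposed to compounds for 22 h at 37 °C before the viability read; nearly all actives have a fitted effect of over 30% in size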
Procedure, shortened: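 Viability counter screen using VM7Luc4E2 (full-length ER-alpha, four ERE-luciferase). The cells were treated with compounds alongside ICI-182,780 10.0nM for 22hr, and live-cell protease fluorescence was quantified with CellTiter-Fluor.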

[13] = biological target: Progesterone receptor (Homo sapiens) (UniProt P06401); test: qHTS assay to identify small molecule agonists of the progesterone receptor (PR) signaling pathway (AID 1346784; calls by dose curve; further: nearly all actives have a fitted effect of over 30% in size)
Chain of Progesterone receptor (Homo sapiens) (P06401 whole entry, looked up): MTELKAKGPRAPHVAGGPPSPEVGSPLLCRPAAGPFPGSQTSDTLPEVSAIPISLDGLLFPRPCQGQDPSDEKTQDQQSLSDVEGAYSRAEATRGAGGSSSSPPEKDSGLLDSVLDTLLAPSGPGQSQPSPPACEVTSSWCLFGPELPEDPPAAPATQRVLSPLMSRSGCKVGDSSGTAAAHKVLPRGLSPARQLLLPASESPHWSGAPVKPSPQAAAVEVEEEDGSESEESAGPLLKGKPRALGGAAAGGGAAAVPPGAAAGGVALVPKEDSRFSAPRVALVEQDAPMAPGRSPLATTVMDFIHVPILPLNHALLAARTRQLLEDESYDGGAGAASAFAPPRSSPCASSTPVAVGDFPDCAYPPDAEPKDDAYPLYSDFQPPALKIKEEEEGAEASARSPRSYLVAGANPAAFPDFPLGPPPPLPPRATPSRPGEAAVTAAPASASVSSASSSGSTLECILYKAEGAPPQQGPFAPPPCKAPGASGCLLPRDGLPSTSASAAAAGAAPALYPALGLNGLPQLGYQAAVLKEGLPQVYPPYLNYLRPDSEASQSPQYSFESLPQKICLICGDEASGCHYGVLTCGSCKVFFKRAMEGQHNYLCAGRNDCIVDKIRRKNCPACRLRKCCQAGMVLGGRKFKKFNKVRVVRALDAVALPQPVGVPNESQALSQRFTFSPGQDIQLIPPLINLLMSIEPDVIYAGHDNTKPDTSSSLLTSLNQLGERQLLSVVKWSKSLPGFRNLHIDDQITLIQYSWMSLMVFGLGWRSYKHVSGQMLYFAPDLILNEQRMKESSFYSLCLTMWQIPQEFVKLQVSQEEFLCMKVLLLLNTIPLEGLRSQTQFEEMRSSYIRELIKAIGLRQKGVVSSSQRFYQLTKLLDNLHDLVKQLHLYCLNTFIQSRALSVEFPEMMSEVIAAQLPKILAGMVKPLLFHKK
Procedure, shortened: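 Seed PR-UAS-bla HEK 293T cells (2% charcoal-stripped FBS), incubate 6 hr at 37C; add compounds in DMSO, 16 hr at 37C; add LiveBLAzer B/G substrate, 2 hr RT; read fluorescence intensity.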

[14] = biological target: Progesterone receptor (Homo sapiens) (UniProt P06401); test: qHTS assay to identify small molecule antagonists of the progesterone receptor (PR) signaling pathway (AID 1346795; active means well fitted inhibition curve with a large enough effect in the signal ratio in the repeat runs, not every such curve was filed as active; the % refers to the signal ratio; further: potency means the concentration at half of the fitted maximal effect)
Procedure, shortened: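 Screening used a GripTite HEK293T line with PR-responsive UAS-beta-lactamase. Cells were challenged with compound in the presence of 1 nM R5020 final for 16 hr at 37C; B/G FRET substrate, 2 hr room temperature, fluorescence.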

[15] = qHTS assay to identify small molecule antagonists of the progesterone receptor (PR) signaling pathway - cell viability counter screen (AID 1346798); further: series mostly up to about 92 µM; nearly all actives have a fitted effect of over 50% in size
Procedure, shortened: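 Measures cytotoxicity in parallel with the PR antagonist reporter read: HEK293T PR-UAS-bla cells get compound and R5020 for 16 hr, and remaining viable cells are quantified by CellTiter-Glo luminescence.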

[16] = biological target: Estrogen receptor beta (Homo sapiens) (UniProt Q92731); test: qHTS assay to identify small molecule agonists of the estrogen receptor beta (ER-beta) signaling pathway (AID 1259377; active means well fitted activation curve with a large enough effect in the signal ratio in the repeat runs, not every such curve was filed as active; the % refers to the signal ratio; further: potency means the concentration at half of the fitted maximal effect)
Chain of Estrogen receptor beta (Homo sapiens) (Q92731 whole entry, looked up): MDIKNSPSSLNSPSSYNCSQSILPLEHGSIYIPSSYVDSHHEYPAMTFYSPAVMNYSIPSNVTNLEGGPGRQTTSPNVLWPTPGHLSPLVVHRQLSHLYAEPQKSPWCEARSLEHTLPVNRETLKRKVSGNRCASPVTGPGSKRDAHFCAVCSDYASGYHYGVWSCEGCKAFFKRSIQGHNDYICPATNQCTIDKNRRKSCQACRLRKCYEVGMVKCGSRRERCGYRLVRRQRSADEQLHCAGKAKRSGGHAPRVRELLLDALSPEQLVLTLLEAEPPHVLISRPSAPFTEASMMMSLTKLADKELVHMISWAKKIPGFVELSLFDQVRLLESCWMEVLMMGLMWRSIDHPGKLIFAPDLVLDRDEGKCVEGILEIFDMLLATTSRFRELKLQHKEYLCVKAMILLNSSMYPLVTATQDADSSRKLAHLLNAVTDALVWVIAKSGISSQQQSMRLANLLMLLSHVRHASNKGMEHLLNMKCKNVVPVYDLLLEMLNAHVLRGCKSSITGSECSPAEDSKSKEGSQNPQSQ
Procedure, shortened: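 Screening used GripTite ER-beta-UAS-bla cells held in 2% charcoal-stripped FBS medium. After overnight (16 hr) compound incubation at 37C, beta-lactamase activity was detected with a FRET substrate by fluorescence.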

[17] = biological target: Estrogen receptor beta (Homo sapiens) (UniProt Q92731); test: qHTS assay to identify small molecule antagonists of the estrogen receptor beta (ER-beta) signaling pathway (AID 1259378; active means well fitted inhibition curve with a large enough effect in the signal ratio in the repeat runs, not every such curve was filed as active; the % refers to the signal ratio)
Procedure, shortened: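 ER-beta-UAS-bla HEK293T (GripTite) cells in 2% charcoal-stripped FBS medium were preincubated 6 hr at 37C, dosed with compound, then stimulated with 1 nM E2 (final) for 16 hr; beta-lactamase reporter read by B/G FRET fluorescence after 2 hr substrate loading.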

[18] = qHTS assay to identify small molecule agonists or antagonists of the thyroid stimulating hormone receptor (TSHR) signaling pathway - wild type cell line counter screen (AID 1259384; calls by dose curve)
Procedure, shortened: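 Wild-type HEK293 cells were plated 18 h at 37 C/5% CO2, pin-dosed with compound plus Ro20-1724 medium, held 30 min at room temperature, then given cAMP-d2 and anti-cAMP-cryptate; fluorescence was read after 1 h. Fifteen concentrations, triplicate.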

[19] = biological target: Androgen receptor (Homo sapiens) (UniProt P10275); test: qHTS assay to identify small molecule agonists of the androgen receptor (AR) signaling pathway in the presence of an antagonist (AID 1259381; calls by dose curve; further: nearly all actives have a fitted effect of over 15% in size)
Chain of Androgen receptor (Homo sapiens) (P10275 whole entry, looked up): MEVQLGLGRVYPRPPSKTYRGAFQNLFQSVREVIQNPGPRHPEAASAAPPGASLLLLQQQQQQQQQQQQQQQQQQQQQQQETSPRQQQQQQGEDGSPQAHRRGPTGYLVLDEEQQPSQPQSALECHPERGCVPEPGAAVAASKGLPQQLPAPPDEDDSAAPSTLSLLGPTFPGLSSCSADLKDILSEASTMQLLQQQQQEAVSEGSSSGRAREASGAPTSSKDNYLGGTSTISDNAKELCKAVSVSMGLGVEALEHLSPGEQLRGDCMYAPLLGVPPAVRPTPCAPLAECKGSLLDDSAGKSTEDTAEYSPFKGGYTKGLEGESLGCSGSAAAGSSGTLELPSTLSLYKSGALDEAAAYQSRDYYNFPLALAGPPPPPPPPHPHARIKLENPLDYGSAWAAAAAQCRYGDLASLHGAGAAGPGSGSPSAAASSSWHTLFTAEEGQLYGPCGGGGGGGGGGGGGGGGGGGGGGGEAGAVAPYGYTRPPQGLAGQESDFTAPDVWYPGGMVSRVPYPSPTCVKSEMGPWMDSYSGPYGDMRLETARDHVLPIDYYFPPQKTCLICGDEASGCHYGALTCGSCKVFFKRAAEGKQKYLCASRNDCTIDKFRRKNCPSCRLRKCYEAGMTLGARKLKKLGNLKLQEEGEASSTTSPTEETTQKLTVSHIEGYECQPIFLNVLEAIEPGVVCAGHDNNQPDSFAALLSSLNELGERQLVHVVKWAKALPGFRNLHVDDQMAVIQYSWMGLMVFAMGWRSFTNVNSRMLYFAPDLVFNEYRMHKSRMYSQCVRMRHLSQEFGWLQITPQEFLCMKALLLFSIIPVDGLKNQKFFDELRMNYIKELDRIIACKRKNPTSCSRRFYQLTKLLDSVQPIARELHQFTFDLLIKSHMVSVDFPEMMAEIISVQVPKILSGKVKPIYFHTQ
Procedure, shortened: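 Test compounds at 15 concentrations were incubated for 16hr with MDA-kb2 reporter cells in presence of 3.0uM nilutamide (final). Signal: ONE-Glo luciferase luminescence.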

Measured: Potency

CCC12COCN1COC2
not listed: [16] | [17] | [18] | [19]
inactive: all other assays above

Cc1ccc(N)cc1Cl
not listed: [15] | [18] | [19]
inactive: all other assays above

C#CC(C)(C)NC(=O)c1cc(Cl)cc(Cl)c1
not listed: [10] | [15] | [16] | [17] | [19]
inactive: all other assays above

CCC[N+](=O)[O-]
8.48 µM (active) and inactive: [8] | [14]
23.9 µM (active) and inactive: [9]
not listed: [10] | [13] | [15] | [19]
inactive: all other assays above

O=C(O)c1ccccn1
not listed: [11] | [18] | [19]
inactive: all other assays above

CC(C)N1C(=O)c2ccccc2NS1(=O)=O
not listed: [16] | [17] | [19]
inactive: all other assays above

CCN(CC)CCO
not listed: [10] | [15] | [18] | [19]
inactive: all other assays above

Clc1cccc(Cl)c1Cl
not listed: [10] | [15] | [16] | [17] | [19]
inactive: all other assays above

Nc1ccc(Br)cc1
43.2 µM (active) and inactive: [6]
active: [14] 61 µM
not listed: [17] | [19]
inactive: all other assays above

CCCCN(CCCC)SN(C)C(=O)Oc1cccc2c1OC(C)(C)C2
31.1 µM (active) and inactive: [6]
not listed: [11] | [16] | [17] | [19]
inactive: all other assays above

Cc1cc(Cl)ccc1O
active: [6] 2.65 µM
not listed: [10] | [15] | [18] | [19]
inactive: all other assays above

C=CCO
28.5 µM (active) and inactive: [1]
not listed: [10] | [15] | [16] | [17] | [19]
inactive: all other assays above

CC(C#N)CCC#N (stereo unspecified)
not listed: [15] | [18] | [19]
inactive: all other assays above

Nc1ccc(Cc2ccc(N)cc2)cc1
not listed: [8] | [10] | [16] | [17] | [19]
inactive: all other assays above

CC(C)(C)OOC(=O)c1ccccc1
61.2 µM (active) and inactive: [16]
not listed: [10] | [11] | [15] | [18] | [19]
inactive: all other assays above

CCCN(CCC)N=O
not listed: [18] | [19]
inactive: all other assays above

CCCCCCCCCl
not listed: [11] | [14] | [15] | [18] | [19]
inactive: all other assays above

c1ccc2c(c1)Oc1ccccc1O2
not listed: [10] | [16] | [17] | [18] | [19]
inactive: all other assays above

[N-]=[N+]=[N-]
not listed: [15] | [16] | [17] | [18]
inactive: all other assays above
